# Source: PubChem BioAssay
# CF NFkB inh: inhibitors of cystic fibrosis induced NF-kB. hit rate 0.86% among 360,000. inhibition, % at 5 µM. KKLEB NF-kB-GFP reporter, PAF-induced, GFP fluorescence overnight;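 active = at least 50% inhibition at 5 µM, scaled per plate between neutral and stimulator controls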;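 also: PAF is a Pseudomonas aeruginosa culture filtrate used as stimulus; plate controls were PAF-stimulated DMSO wells for no effect and unstimulated DMSO wells for full effect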
# Peg3 prom inh: reduces Peg3 promoter-driven luciferase expression in HeLa | AID 588405 | inhibition, % at 20 µM | hit rate 1.7% among 360,000 | HeLa PEG-Prom luciferase reporter, luminescence, overnight;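 active = inhibition of at least 50% at 20 µM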
# TROY signal inh: TROY signaling inhibition; AID 1347056; Q293 LMP1-TROYcd NF-kB luciferase reporter, 4 h; inhibition, % at 10 µM; hit rate 0.98% among 360,000;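 active = compounds whose plate-normalised and pattern-corrected inhibition of the luciferase reporter signal at the single screening dose is 50% or more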
# TWEAK-Fn14 inh: inhibitors of TWEAK-Fn14 interaction signaling; TWEAK-stimulated Fn14 reporter cells, luciferase luminescence, 8 h; inhibition, % at 10 µM; hit rate 2% among 360,000; AID 1159606; in the data active = inhibition above about 50%
# HIF-2a inh: blocks HIF-2a reporter activity. 786-0 RCC cells HIF-2a reporter, luciferase luminescence, overnight. inhibition, % at 18.8 µM. hit rate 0.72% among 360,000. AID 624352;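 active = inhibition of the luminescence signal of 40% or more relative to plate controls, in a single-dose primary screen at 18.75 µM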
# KKLEB cytotox: counter-screen for CF NF-kB inhibitors: cytotoxicity; hit rate 0.36% among 360,000; activity change (cytotoxicity), % at 5 µM; KKLEB CF airway cells viability, ATPlite luminescence, overnight; active compounds read low; cells stimulated with P. aeruginosa culture filtrate; AID 602141;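 active = corrected activity change at or below -50% at 5 µM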
# An asterisk follows results filed as active; nt = not tested or not shown. Rows were chosen to be rich in hits. Some 4% of all compounds tested hit in one or more screens of this group.
SMILES,CF NFkB inh,Peg3 prom inh,TROY signal inh,TWEAK-Fn14 inh,HIF-2a inh,KKLEB cytotox
CCSc1ncc(Cl)c(C(=O)Nc2ccccc2OC)n1,-13.9,14.9,11.7,-8.6,15.8,-3.2
N#CCSc1nc2sc3c(c2c(=O)n1C1CCCCC1)CCCC3,45.2,17.7,38.8,58.4*,18.8,-24.2
CCCCCCCCCS(=O)(=O)N/N=C/c1cccc([N+](=O)[O-])c1,12.3,10.1,50.6*,17.7,5.4,6.5
O=C(N=Nc1c(O)[nH]c2ccc(Cl)cc12)c1cc(-c2cccs2)nc2ccccc12,-4.6,70.4*,6.8,-49.7,-18.1,4.3
Cc1cc(C(=O)COC(=O)c2ccc[nH]c2=O)c(C)n1-c1ccccc1F,6.6,-56.8,33.1,59.5*,45.4*,-0.4
CCOc1ccc2[nH]c3ncccc3c(=O)c2c1,-35.9,-27.9,-29.8,7.2,-84.2,24.6
COCCNC(=O)C1(C)CCCN(Cc2c(C)nn(-c3ccccc3)c2C)C1 (stereo not drawn),-4.3,14.4,-9.2,-6.9,6.9,3.8
CCOC(=O)C1=CCN(S(=O)(=O)c2ccc(Br)cc2)C1c1cccc(C)c1 (stereo not drawn),2.0,38.3,4.4,9.9,9.6,-18.1
Cc1ccc(-c2nc3ccccc3[nH]2)cc1NC(=O)c1ccc2c(c1)OCO2,-3.6,-7.5,-5.8,1.1,-66.3,14.5
CCOc1ccc(CNC(=O)C2CCCN(S(C)(=O)=O)C2)cc1OC (stereo not drawn),-3.9,12.2,-13.7,92.3*,-18.3,-4.9
CC(=O)c1sc(NC(=O)CCc2ccccc2)nc1C,-12.3,-56.8,-38.6,-13.9,-81.1,-22.3
Cc1cc(C(=O)N/N=C/c2ccc(Cl)c([N+](=O)[O-])c2)c(C)n1-c1ccc(F)cc1,1.0,105.3*,41.6,63.2*,60.9*,1.4
O=[N+]([O-])c1ccc(COc2ccc(-c3[nH]ncc3-c3ccc(Cl)cc3)c(O)c2)cc1,-11.6,34.8,22.6,50.9*,-25.1,2.8
C=CCn1c2ccccc2c(=O)c2cc(C#CC3(O)CCCCC3)ccc21,3.5,-135.1,70.4*,2.0,-208.9,-35.0
CNC(=O)COC(=O)c1c2c(nc3ccccc13)CCC2,-1.3,2.7,17.8,-6.5,6.0,-1.4
NS(=O)(=O)c1cccc(NC(=O)CSc2nnc(-c3ccccc3F)n2C2CC2)c1,-8.6,11.4,-6.2,9.1,7.1,4.7
O=C(CN1C(=O)S/C(=C\c2ccccc2)C1=O)NNC(=O)c1ccccc1O,-18.1,2.3,13.0,-0.8,11.2,6.4
Cc1sc2ncnc(N3CCN(S(=O)(=O)c4ccccc4)CC3)c2c1C,9.1,30.9,4.5,74.0*,29.9,-5.0
COC(=O)c1cn[nH]c1NC(=S)Nc1ccc(C)cc1Cl,19.9,-327.6,73.3*,65.7*,-254.1,6.6
Nc1nc(CSC(=S)N2CCN(c3ccccc3)CC2)nc(Nc2ccc(F)cc2)n1,-5.6,8.6,6.4,50.0*,14.5,-15.5
Cc1cc(C)cc(C(=O)NC(CC(N)=O)c2ccc(NCC3CC3)c([N+](=O)[O-])c2)c1 (stereo not drawn),-5.7,6.2,2.2,1.9,4.5,3.9
O=C(CSc1nc2ccccc2c(=O)n1-c1ccc(SC(F)F)cc1)Nc1ccc(N2CCOCC2)cc1,65.7*,6.0,17.4,5.1,3.6,-65.6*
COc1ccc([N+](=O)[O-])cc1NC(=S)NC(NC(=O)C(c1ccccc1)c1ccccc1)C(Cl)(Cl)Cl (stereo not drawn),32.9,50.4*,24.0,63.0*,-9.7,1.3
O=C1c2ccccc2C(Nc2ccc3c(c2)OCCO3)N1Cc1ccc2c(c1)OCO2 (stereo not drawn),9.1,2.0,63.3*,73.9*,16.3,7.8
CCC(=O)Nc1cc2nn(-c3ccccc3)nc2cc1Cl,6.0,-161.3,10.0,51.8*,-147.0,-24.3
SMILES,CF NFkB inh,Peg3 prom inh,TROY signal inh,TWEAK-Fn14 inh,HIF-2a inh,KKLEB cytotox
Cc1cc(C(=O)COC(=O)c2ccc(O)cc2)c(C)n1-c1ccccc1F,-13.7,-194.7,83.7*,75.2*,-37.8,6.5
COc1ccc(C(C)C)cc1-c1cccc2nncn12,-11.6,14.3,10.8,-5.1,6.2,-4.9
CSc1ncc(Cl)c(C(=O)Nc2nnc(SC/C=C/c3ccccc3)s2)n1,-8.2,13.3,30.2,-12.3,7.4,11.2
CCOC(=O)NC(=S)Nc1ccc(OC)cc1,10.2,-39.7,-22.5,-16.0,-110.1,11.6
CCOc1ccc(-c2noc(CCC(=O)NCC3CCCO3)n2)cc1OC (stereo not drawn),-11.0,-19.4,3.5,13.1,-17.7,-7.4
CCOC(=O)c1cn[nH]c1NC(=S)Nc1ccc(OC)cc1,30.6,-212.8,61.7*,76.1*,-127.7,-19.8
Cc1nn(-c2ccccc2)c2nc(C(Cl)(Cl)Cl)[nH]c(=O)c12,-2.1,36.0,51.2*,12.4,6.4,-0.3
CCN(CC(=O)Nc1c(F)cccc1F)C(=O)CNC(=O)c1cccc(C)c1,-13.5,2.9,8.8,-8.2,11.2,5.6
Cn1cc(CNC(=O)C2CCC(=O)N(Cc3ccccc3F)C2)cn1 (stereo not drawn),19.0,-11.7,-6.7,-2.6,5.4,1.8
C=CCn1c2ccccc2c(=O)c2cc(C#CC[C@@H](C)O)ccc21,11.2,-276.9,-121.6,-132.3,-297.3,-4.8
CN(C)/C=C(\C=N\OCc1ccc(Cl)cc1Cl)C(=O)Nc1ccc(Cl)c(Cl)c1,56.5*,10.7,-13.0,-1.6,5.6,-60.0*
COc1ccc([C@H]2C[C@H](n3cc(-c4ccc(F)cc4)nn3)[C@@H](O)CN2Cc2cccs2)cc1,-2.7,10.0,20.7,-7.8,8.4,-3.2
COC(=O)c1ccccc1Oc1cc(C(F)(F)F)nc(-c2ccccn2)n1,14.2,17.3,-15.8,-15.0,17.6,-2.0
CCC(=NNC(=O)c1ccc2c(c1)nc(C)n2CC)c1cc(F)ccc1O,0.8,5.6,-45.5,-8.7,-13.2,4.7
CC(C)(C)c1ccc(Oc2ccc(NC(=O)C3CC=CCC3C(=O)O)cc2)cc1 (stereo not drawn),8.4,9.0,75.6*,28.0,12.0,-20.7
CCCCCc1ccc(-c2ccc(/C=C/C(N)=O)cc2)nc1,3.2,-36.8,-6.9,15.9,-66.9,-0.9
N#CC(C#N)=NNc1ccc(S(=O)(=O)N2CCCC2)cc1,29.5,8.2,54.6*,51.0*,14.5,4.3
N#C/C(=N\Nc1ccc(S(=O)(=O)N2CCCCCC2)cc1)C(N)=S,38.2,-4.0,49.1,67.7*,-46.0,-5.3
CN(C)CC/C=C1/c2ccccc2CS(=O)(=O)c2ccccc21,-8.4,-3.4,6.1,7.8,10.6,1.2
